The whole screen tested about 3,300 compounds, of which about 20 (0.6%) were called active. The sample holds actives, similar compounds and a random draw of the others, so the mix is not that of the screen.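 Rule for the calls: active = growth inhibition above 90%, meaning viable cell count cut by more than 90% versus vehicle controls; inactive = growth inhibition below 90%.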
Experiment: HT29 colon tumor cell growth inhibition, primary screen, imaging, high content imaging, 72 h, CellTiter-Glo (AID 772);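 for condensed nuclei: condensed means nuclear area below control median minus 1.5 SD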
Conditions: HCS imaging cell count, at 10 µM, stronger effect = higher value; for condensed nuclei: measured here: percent cells with condensed nuclei
[1] = measured here: ATP CellTiter-Glo viability

| SMILES | growth inhibition | growth inhibition [1] [%] | condensed nuclei [%] |
| --- | --- | --- | --- |
| N/C(CCN1CCCCC1)=N/O | 20.8% (inactive) | 13.8 | 6.52 |
| CCCCCOc1ccccc1C(=O)NCC(=O)O | -69.1% (inactive) | -28.9 | 1.44 |
| C=CCOC(=O)C1=C(C)OC(N)=C(C#N)C1c1ccoc1 (stereo not drawn) | 45.6% (inactive) | 21.7 | 6.32 |
| CCO/C(C)=N/n1c2nc3ccccc3nc2c2c(=O)n(Cc3ccccc3Cl)c(C)nc21 | -20.7% (inactive) | -31 | 2.79 |
| O=C1C(=O)N(Cc2cccnc2)C(c2ccccn2)/C1=C(/O)c1ccc(Br)cc1 (stereo not drawn) | -60.8% (inactive) | -51.9 | 3.93 |
| Cc1nc(/N=C(\N)Nc2ccccc2)nc2ccccc12 | -39.5% (inactive) | -11.8 | 3.28 |
| COC(=O)NC(Nc1sc2c(c1C(N)=O)CCCC2)(C(=O)OC)C(F)(F)F (stereo not drawn) | -86.9% (inactive) | -40.6 | 3.2 |
| CC1(C)CC(=O)C2=C(C1)Oc1nc3ccccc3cc1C2C(C#N)C#N (stereo not drawn) | 92.5% (active) | 71.1 | 0 |
| Cc1ccc(-c2nnc(-c3cccc(Br)c3)o2)cc1 | 20.1% (inactive) | -5.25 | 0 |
| Cc1nc2sccn2c(=O)c1CCN1CCC(=C(c2ccccc2)c2ccc(F)cc2)CC1 | 29.7% (inactive) | 6.78 | 5.93 |
| CCCSc1nc(C)c(CC(=O)O)c(=O)[nH]1 | -32.6% (inactive) | -21 | 3.23 |
| Cc1cc2c(c(=O)n1CC1CCCO1)C(c1ccc3c(c1)OCO3)C(C#N)=C(N)O2 (stereo not drawn) | -29.9% (inactive) | -39 | 2.84 |
| O=C(NC1CCS(=O)(=O)C1)N1CCCCC1 (stereo not drawn) | 28.2% (inactive) | 4.61 | 9.88 |
| CC1(C)CC(=O)C(C=NCC(O)c2ccccc2)=C(O)C1 (stereo not drawn) | 1.15% (inactive) | -3.71 | 3.13 |
| Cc1cc(=O)[nH]c(SCC(=O)c2ccccc2)c1C#N | 27.9% (inactive) | -16.6 | 2.93 |
| Cc1nn2c(-c3ccc(Cl)cc3)nnc2s1 | 0.82% (inactive) | -46.2 | 2 |
| O=C(O)C(Cc1c[nH]c2ccccc12)NS(=O)(=O)c1cccc2nsnc12 (stereo not drawn) | 9.77% (inactive) | 1.74 | 1.59 |
| CCN(CC)c1ccc2cc(-c3nnc(-c4ccncc4)o3)c(=O)oc2c1 | 99.1% (active) | -9.72 | 4.75 |
| Cc1cc(C)cc(CC2CC(=O)N(c3cc(C)on3)C2=O)c1 (stereo not drawn) | 2.63% (inactive) | -16.1 | 7.19 |
| CCOC(=O)c1sc(-n2[nH]c(C)cc2=O)nc1C | 14.3% (inactive) | -4.21 | 1.46 |
| Cc1ccc(N2C(=O)[C@@H]3[C@H](C2=O)C2CCCN2[C@@H]3C(=O)c2ccccc2)cc1 (stereo partly drawn) | 61.8% (inactive) | 9.87 | 4.55 |
| CCC(NC(=O)Nc1cc(OC)c(OC)c(OC)c1)(C(F)(F)F)C(F)(F)F | 9.36% (inactive) | -14.6 | 2.2 |

| SMILES | growth inhibition | growth inhibition [1] [%] | condensed nuclei [%] |
| --- | --- | --- | --- |
| CCOC(=O)CNS(=O)(=O)c1cc(-c2n[nH]c(=O)c3ccccc23)ccc1C | -38.6% (inactive) | -21.1 | 6.33 |
| Fc1ccc2[nH]c3c(N4CCN(C5CCCCC5)CC4)ncnc3c2c1 | 86.8% (inactive) | 96.8 | 43.8 |
| CCOC(=O)c1ccc(NC(=O)CCC(CC)C(=O)O)cc1 (stereo not drawn) | -26.9% (inactive) | -22.9 | 2.9 |
| O=C1CC(c2ccccc2)n2nc(NS(=O)(=O)c3ccccc3)nc2N1 (stereo not drawn) | 6.12% (inactive) | 25.8 | 5.04 |
| Cc1ccc(OCC(=O)NCC(=O)n2nc(C)cc2C)cc1 | -54.1% (inactive) | -44.3 | 2.73 |
| OCCN(CCO)c1ncnc2c1sc1nc(N3CCOCC3)c3c(c12)CCCC3 | 49.2% (inactive) | 92.5 | 17.2 |
| CN(C)CC(O)COc1ccc(C(C)(C)c2ccc(OCC(O)CN(C)C)cc2)cc1 (stereo not drawn) | 61.9% (inactive) | 98.3 | 18.1 |
| N#Cc1nc(COc2ccc(Cl)cc2)oc1N1CCN(Cc2ccccc2)CC1 | 85.7% (inactive) | 70.5 | 7.69 |
| CC(C)Sc1nnc2n(CCc3ccccc3)c(=O)c3c4c(sc3n12)COC(C)(C)C4 | 0.75% (inactive) | -42.2 | 1.47 |
| Cc1c(CCC#N)c(N2CCN(C3CCCCC3)CC2)n2c(nc3ccccc32)c1C#N | 32.8% (inactive) | -4.95 | 10.6 |
| O=C(CCN1CCCCC1)Nc1cccc(Cl)c1 | 35% (inactive) | 28.1 | 26.1 |
| CCC(=O)O[C@@H]1CC(=O)O[C@H](C)CC=CC=C[C@@H](O)[C@H](C)C[C@H](CC=O)[C@H](O[C@H]2O[C@H](C)[C@@H](O[C@H]3C[C@@](C)(O)[C@@H](OC(=O)CC)[C@H](C)O3)[C@H](N(C)C)[C@H]2O)[C@H]1OC | -45.9% (inactive) | -13.7 | 2.22 |
| COC(=O)/C=c1/s/c(=C(/C#N)C(=O)N2CCOCC2)n(-c2ccccc2)c1=O | -9.52% (inactive) | -73 | 5.81 |
| CCN(CC)C(=O)C1CCN(c2ncnc3c2cnn3-c2ccc(C)cc2C)CC1 | 63.8% (inactive) | 64.7 | 6.87 |
| CCN(CC)CCN1C(=O)C(O)=C(C(=O)c2ccco2)C1c1ccccn1 (stereo not drawn) | -51.4% (inactive) | -77 | 2.14 |
| CCCCOC(=O)c1ccc(NC(=O)CSc2nncn2C)cc1 | 11.7% (inactive) | -49.6 | 2.84 |
| COC(=O)[C@@H](N)Cc1ccc(O)cc1 | -11.9% (inactive) | 12.5 | 9.88 |
| CC(=O)C1=C(O)C(=O)N(c2ccc(C(=O)O)cc2)C1c1ccccc1 (stereo not drawn) | -93.1% (inactive) | -74.7 | 4.2 |
| O=C(OCC#CCSc1nnc(-c2ccccc2)o1)c1cccs1 | 38% (inactive) | 5.5 | 10.3 |
| COC(=O)C1C(=O)CC(C)(O)C(C(=O)OC)C1c1ccccc1F (stereo not drawn) | 19% (inactive) | -32.9 | 2.72 |
| COCCN(CCOC)C(=O)C12CCC(C)(C(=O)C1)C2(C)C (stereo not drawn) | 31.4% (inactive) | -4.4 | 10.7 |
| O=C(NCCC1=CCCCC1)c1ccc(=O)oc1 | 45.9% (inactive) | 19.6 | 21.8 |

| SMILES | growth inhibition | growth inhibition [1] [%] | condensed nuclei [%] |
| --- | --- | --- | --- |
| Cn1c(Cl)nc2c1c(=O)n(Cc1cccc(Br)c1)c(=O)n2C | 58.3% (inactive) | 38 | 20.4 |
| Cc1nn(C)cc1C1C2=C(CC(C)(C)CC2=O)OC2=C1C(=O)CC(C)(C)C2 | -19.8% (inactive) | -38.9 | 2.88 |
| Cc1cc(COc2ccccc2OCCN2CCN(C)CC2)no1 | 4.14% (inactive) | 10.2 | 1.56 |
| COC(=O)C(NC(C)=O)(Nc1ccc(Br)cn1)C(F)(F)F (stereo not drawn) | -46.6% (inactive) | -39 | 2.33 |
| C=CCn1cnc2c(c1=O)c1nc3ccccc3nc1n2-c1ccc(C)cc1 | 31.2% (inactive) | -2.67 | 2.48 |
| O=C(O)c1cc2sccc2s1 | 33% (inactive) | -8.08 | 8.44 |
| c1ccc(CN2CCN(c3ncnc4c3[nH]c3ccccc34)CC2)cc1 | 93.4% (active) | 88.4 | 27.8 |
| O=C1c2ccccc2C(=O)C1c1ccc2ccccc2n1 | 18.9% (inactive) | 7.1 | 4.03 |
| COc1cc2nc(N3CCN(C(=O)C4COc5ccccc5O4)CC3)nc(N)c2cc1OC (stereo not drawn) | 96% (active) | 83.5 | 21.8 |
| CCCCCNC(=O)C(C#N)c1nc2ccccc2nc1N1CC(C)OC(C)C1 (stereo not drawn) | 31% (inactive) | -14.9 | 8.13 |
| Cc1ccc2[nH]c3c(N4CCN(Cc5ccc6c(c5)OCO6)CC4)ncnc3c2c1 | 73.7% (inactive) | 96.6 | 29.9 |
| CCOC(=O)c1[nH]c2ccc(C)cc2c1N=CN(CC)CC | 1.88% (inactive) | -13 | 12.3 |
| O=C(c1ccc2c3c(cccc13)C(=O)N(O)C2=O)N1CCCCC1 | 63.6% (inactive) | 65.6 | 16.2 |
| CCOc1cccc(-c2nnc3sc(-c4cc(OC)c(OC)c(OC)c4)nn23)c1 | -44.5% (inactive) | -50.4 | 2.45 |
| CCCCSc1nc(N)c(C#N)c(-c2cccs2)c1C#N | 95.4% (active) | 86.1 | 41.7 |
| CCN(CC)CCN1C(=O)C(=O)/C(=C(/O)c2c(C)[nH]c(C(=O)OC)c2C)C1c1cccc(OC)c1 (stereo not drawn) | -109% (inactive) | -54.7 | 4.61 |
| CCOC(=O)/C(C#N)=C1\Nc2ccccc2N=C1N(CC(C)C)CC(C)C | 15.8% (inactive) | -0.53 | 3.37 |
| Cc1ccccc1N1C(=O)CC(Sc2nnc(-c3ccccc3)o2)C1=O (stereo not drawn) | -77.9% (inactive) | -47.7 | 3.38 |
| C=CCNc1nc(C2(C)CC3(CC(C)(C)OC3=O)C(=O)O2)cs1 (stereo not drawn) | -18.2% (inactive) | -56.2 | 1.83 |
| Cc1ccc(C2/C(=C(/O)c3cnn(-c4ccccc4)c3C)C(=O)C(=O)N2CCN2CCOCC2)o1 (stereo not drawn) | -41.7% (inactive) | -16.4 | 5.65 |
| CC12CCC(C(=O)NCCCN3CCOCC3)(OC1=O)C2(C)C (stereo not drawn) | -26.1% (inactive) | -11.1 | 1.65 |
| CN1C(=O)N(c2ccccc2)C(Nc2nncs2)C1(C)C (stereo not drawn) | -44.1% (inactive) | -46.4 | 5.92 |
